Assay results reported in PubChem BioAssay AID1903 (Southern Research Specialized Biocontainment Screening …, 2009).
Among all 310,000 compounds or so, about 1,200 (0.39%) were called active. The rule behind the calls is not given here. A selection follows. Potency and affinity values are given separately.

target: Large T antigen (Simian virus 40) (UniProt P03070); assay: TAg ATPase/helicase activity blockers – biochemical (AID 1903); details: SV40 large T antigen ATPase/helicase inhibition assay; at 20 µM; active compounds read high
Sequence (P03070 whole entry, looked up): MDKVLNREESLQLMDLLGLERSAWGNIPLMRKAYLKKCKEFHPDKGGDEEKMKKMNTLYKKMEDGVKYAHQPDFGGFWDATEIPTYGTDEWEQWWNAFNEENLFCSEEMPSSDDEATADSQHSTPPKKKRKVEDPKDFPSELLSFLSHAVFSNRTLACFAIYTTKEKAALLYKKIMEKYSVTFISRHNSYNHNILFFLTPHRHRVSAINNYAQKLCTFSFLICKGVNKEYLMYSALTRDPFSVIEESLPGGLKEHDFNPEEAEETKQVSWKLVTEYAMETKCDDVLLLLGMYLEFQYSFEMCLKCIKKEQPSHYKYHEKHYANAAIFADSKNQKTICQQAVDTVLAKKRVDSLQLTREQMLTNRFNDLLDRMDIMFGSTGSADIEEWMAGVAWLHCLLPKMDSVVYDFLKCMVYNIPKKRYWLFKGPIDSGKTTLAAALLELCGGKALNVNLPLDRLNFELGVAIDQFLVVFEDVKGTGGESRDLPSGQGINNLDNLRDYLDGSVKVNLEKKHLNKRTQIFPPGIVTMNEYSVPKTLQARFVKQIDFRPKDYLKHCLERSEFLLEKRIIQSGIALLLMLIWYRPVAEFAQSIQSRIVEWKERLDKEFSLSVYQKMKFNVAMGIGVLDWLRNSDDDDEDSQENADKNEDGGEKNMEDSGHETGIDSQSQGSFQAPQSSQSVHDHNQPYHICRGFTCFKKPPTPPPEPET

inhibition, inactive:
Nc1ccc2oc(-c3cccs3)nc2c1 5.03%, c1csc(-c2nc3ccccc3[nH]2)c1 -3.54%, c1ccc2[nH]c(CCCc3nc4ccccc4[nH]3)nc2c1 12.5%, Nc1ccc2nc(CCCCc3nc4ccccc4[nH]3)[nH]c2c1 32.7%, c1ccc2[nH]c(CCCCc3nc4ccccc4[nH]3)nc2c1 5.68%, OCCCc1nc2ccccc2[nH]1 13.1%, O=[N+]([O-])c1ccc2nc(CCCO)[nH]c2c1 -0.4%, Nc1cccc(CCc2nc3cc4ccccc4cc3[nH]2)c1 21.5%, CCOC(=O)C1=C(COC(=O)/C=C/c2ccc(OC)cc2OC)NC(=O)NC1C (stereo unspecified) 3.33%, CCc1noc(C)c1C(=O)Oc1ccc(N(C)S(=O)(=O)c2ccccc2)cc1 12.4%, Cc1nn(-c2ccccc2)c(Cl)c1/C=N/NC(=O)c1ccnn1C 19.3%, O=C(O)c1ccc(/C=N/Nc2ccc(F)cc2F)cc1 9.08%, COc1cccc(CC(NC(C)=O)C(=O)NC2CCN(S(=O)(=O)c3ccc(NC(C)=O)cc3)CC2)c1 (stereo unspecified) 12.6%, COc1ccc(OC)c(N(CC(=O)NCc2ccccn2)S(C)(=O)=O)c1 5.82%, COc1ccc(/C=N/NC(=O)c2ccccc2OC)cc1COc1ccc(C)cc1 1.22%, O=C(c1ccc2c(c1)OCO2)N(c1ccc(F)cc1)C1C=CS(=O)(=O)C1 (stereo unspecified) -0.44%, CCOc1cc(/C=C/c2ccc3cccc([N+](=O)[O-])c3n2)ccc1O 3.61%, CCOc1cc(/C=C/c2cc(C(=O)O)c3ccccc3n2)ccc1O 31%, COc1ccc(/C=N/NC(=O)c2ccc(=O)n(C)c2)cc1OC 3.81%, CCC(=Nc1ccccc1OC)C1=C(O)CC(c2ccccc2)CC1=O (stereo unspecified) 2.58%, CCC(=NC)C1=C(O)CC(c2ccccc2)CC1=O (stereo unspecified) 3.84%, O=C1c2cccnc2C(=O)N1Cc1ccc(S(=O)(=O)NCc2ccco2)cc1 14.4%, N#C/C(=C\c1ccc(Br)s1)C(=O)N1CCN(c2ccccc2)CC1 7.79%, CN(C)C(CNC(=O)c1ccc2nc[nH]c2c1)c1ccccc1 (stereo unspecified) 12.7%, NC1=NC(=O)/C(=C/c2cccs2)S1 3.51%, NC1=NC(=O)/C(=C\c2cccs2)S1 16.2%, COc1cccc(C(=O)CN(C(=O)c2ccc(Cl)c(Cl)c2)N2C(=O)C3CCCCC3C2=O)c1 (stereo unspecified) 24.4%, COc1ccccc1C(=O)COC(=O)CCCN=C1NS(=O)(=O)c2ccccc21 11.1%, Oc1ccc(Br)cc1-c1cc(-c2ccccc2)n[nH]1 23.6%, Nc1cc(-c2ccc(Br)cc2)[nH]n1 8.97%, O=C1c2ccccc2CC1Sc1nnc(-c2ccccn2)o1 (stereo unspecified) 13.2%, CCC(Sc1nnnn1-c1ccccc1)C(=O)NC(C)c1ccccc1 (stereo unspecified) 1.1%, Cc1ccc(Nc2ccccc2)cc1 9.98%, c1ccc(Nc2ccccc2)cc1 12.1%, CN(Cc1nc(-c2cnccn2)no1)CC(O)c1ccccc1 (stereo unspecified) 9.11%, COc1ccc(/C(C)=N\NC(=O)CSc2nnc(C)s2)cc1 4.01%, C/C(=N\NC(=O)CSc1nnc(C)s1)c1ccc(O)cc1 26.9%, C/C(=N\NC(=O)CSc1nc2ccccc2[nH]1)c1ccncc1 5.69%, COc1cc(/C(C)=N\NC(=O)CSc2nc3ccccc3n2C)ccc1O 25.3%, Cc1ccc(CNC(=O)c2nn(C)c(C)c2[N+](=O)[O-])cc1 10.1%, O=S(=O)(NCC1CCCN(Cc2ccccc2O)C1)c1cccc2cccnc12 (stereo unspecified) 21.3%, S=C(NCCSCc1c(Cl)cccc1Cl)Nc1ccccc1 3.66%, O=C(NC(NC1CCS(=O)(=O)C1)C(Cl)(Cl)Cl)c1cccc(Cl)c1 (stereo unspecified) 26%, S=C(NCc1cccnc1)Nc1ccc2c(c1)OCO2 9.73%, c1cc(CNc2ccc3c(c2)OCO3)ccn1 25.9%, CCN(CC)c1ccc(NC(=O)COC(=O)/C=C/c2nc3ccccc3s2)cc1 37.1%, O=C(COC(=O)c1cccs1)Nc1ccccc1 -1.96%, CCN(c1ccc(NC(=O)COC(=O)c2cccs2)cc1)C(C)C 25.9%, O=C(COC(=O)c1ccc2ccccc2n1)NCc1ccccc1 6.87%, COc1cccc(NC(=O)COC(=O)COc2ccccc2[N+](=O)[O-])c1 7.61%, O=C(COC(=O)COc1ccccc1[N+](=O)[O-])Nc1cccc(Br)c1 -10.5%, CCCCCSc1nnc2c(n1)OC(C)N(C(C)=O)c1ccccc1-2 (stereo unspecified) 5.71%, N#Cc1nc(COc2ccccc2Cl)oc1NCc1ccco1 15.3%, Cc1cc(C)nc(SCCC(=O)Nc2ccccc2)n1 -11.3%, COc1cccc2cc(C(=O)NNC(=O)c3ccc(Br)cc3)c(=O)oc12 -2.17%, COc1ccc(/C=C/C(=O)Nc2cc(S(=O)(=O)N3CCCCC3)ccc2N2CCCCC2)cc1OC -6.48%, CC/C(=C\C(=O)c1ccncc1)Nc1ccc(Br)cc1 14.6%, Cc1nonc1C(=O)N/N=C/c1ccccc1 -0.19%, COc1ccc2c(c1)c(C(=O)N/N=C/c1ccc(OC)c(OC)c1)c(C)n2C 13.7%, COc1ccc2c(c1)c(C(=O)N/N=C/c1cccc(O)c1)c(C)n2C 14.4%, O=C(COc1ccccc1C(=O)N/N=C\c1ccc(O)c(O)c1)N/N=C/c1ccc(O)c(O)c1 2.12%, O=C(N/N=C/c1cccc(O)c1)N/N=C/c1cccc(O)c1 18.6%, C=C1CC(C(=O)N/N=C/c2ccccc2)C1 5.07%, CC(C)(C)c1ccc(/C=N/NC(=O)C2CCCC2)cc1 13.3%, Cc1nonc1C(=O)N/N=C/c1cccc(O)c1 8.34%, Cc1ccc2[nH]c(=O)c(CN(CC3CCCO3)S(=O)(=O)c3c(C)ccc4nsnc34)cc2c1 (stereo unspecified) -0.695%, CC(C)CC(CO)N1CCN(C(=O)c2ccccc2)CCC1=O (stereo unspecified) 16.2%, CSc1ncc(Cl)c(C(=O)Nc2ccccc2[N+](=O)[O-])n1 30.7%, O=C1CC2(CCN(C(=O)c3cccc([N+](=O)[O-])c3)CC2)Oc2ccccc21 22.7%, COCc1ccc(C(=O)N2CCCC(Nc3ccc(C(C)C)cc3)C2)o1 (stereo unspecified) 23.2%, CCCC(c1nnnn1Cc1ccco1)N1CCN(c2ccccc2)CC1 (stereo unspecified) 24%, Cc1cc(Br)ccc1NC(=O)CN1C(=S)NC(C)(C)CC1C (stereo unspecified) 5.62%, CN1C(=O)c2ccc(C(=O)NCc3ccc4c(c3)OCO4)cc2C1=O 4.66%, O=C(/C(=N/N=C/c1ccc(O)c(O)c1)c1ccccc1)c1ccccc1 32.3%, Oc1ccc(/C=N/N(c2ccccc2)c2ccccc2)cc1O 20.4%, O=C(N/N=C/c1ccsc1)C1CC1 14.3%, O=C(N/N=C/c1ccc2c(c1)OCO2)C1CC1 -8.98%, Cc1cccc(OCc2nnc(SCC(=O)Nc3ncc(C)s3)o2)c1 3.87%, O=C1Nc2ccccc2C1=Nc1ccc(Br)cc1 4.56%, O=C1Nc2ccccc2/C1=N\N1CCOCC1 27.9%, COc1ccccc1NCCC(=O)O 26.5%, O=C(O)CCCCCNS(=O)(=O)c1cccc2c1C(=O)c1ccccc1C2=O 27%, O=C(NCC(c1ccc(F)cc1)N1CCOCC1)c1cccnc1Sc1ccc(Cl)cc1 (stereo unspecified) 11.1%, Nc1n[nH]c(=S)n1-c1ccc(Cl)cc1 5.6%, CCCn1cnc2cc(NCc3cccc(OC)c3)ccc21 36.7%, CCn1cnc2cc(NCc3ccccc3Cl)ccc21 21.6%, COc1ccccc1-n1cnc2cc(NCc3ccccc3O)ccc21 33.3%, CCCn1cnc2cc(NCc3ccccc3O)ccc21 33.9%, CCCCN(C(=O)CCCSc1nc2ccccc2[nH]1)c1c(N)n(Cc2ccccc2)c(=O)[nH]c1=O 3.22%, Cc1cccc(N/N=C(\C#N)S(=O)(=O)C(C)(C)C)c1 8.77%, O=C(O)CCCNC(=O)Cc1ccccc1 2.55%, O=C(Cc1cccs1)NNC(=O)c1ccc(F)cc1 8.96%, Cc1cc(Nc2ccccc2Cl)c2ccccc2n1 8.12%, C=CCOc1ccccc1CNc1ccc2c(c1)OCCO2 25.8%, C=CCOc1c(CNc2cccc(C(=O)O)c2)cccc1OC 9.77%, COc1cccc(CNc2ccc3[nH]c(=O)[nH]c3c2)c1OCc1ccccc1Cl 37%, COc1cccc(CNc2ccc(C(=O)O)cc2)c1OCc1ccccc1 7.38%, C=CCOc1c(CNc2ccc(C(=O)O)cc2)cccc1OC 9.8%, C=CCOc1ccccc1CNc1cccc(F)c1 -2.23%, COc1ccc2nc(NC(=O)C3CCN(C(=O)c4ccco4)CC3)sc2c1 -5.44%, Cc1ccc(NC(=O)c2ccc(F)cc2)cc1S(=O)(=O)N1CCCCCC1 7.24%
